What is called inhibition is the change of the read-out against control, counted positive when it falls.

In the first assay the target is Solute carrier family 2, facilitated glucose transporter member 1 (Homo sapiens) (UniProt P11166). The assay can be described thus: ST_JUDE_LEISH: Cytotoxicity at 2uM final concentration against transgenic Leishmania Mexicana promastigotes LmGLUT1 that are glucose transport deficient and complemented with the human glucose transporter GLUT1. Activity is measured by DNA content using SYBR green in vitro. It is filed as functional.
Chain of Solute carrier family 2, facilitated glucose transporter member 1 (Homo sapiens) (P11166 whole entry): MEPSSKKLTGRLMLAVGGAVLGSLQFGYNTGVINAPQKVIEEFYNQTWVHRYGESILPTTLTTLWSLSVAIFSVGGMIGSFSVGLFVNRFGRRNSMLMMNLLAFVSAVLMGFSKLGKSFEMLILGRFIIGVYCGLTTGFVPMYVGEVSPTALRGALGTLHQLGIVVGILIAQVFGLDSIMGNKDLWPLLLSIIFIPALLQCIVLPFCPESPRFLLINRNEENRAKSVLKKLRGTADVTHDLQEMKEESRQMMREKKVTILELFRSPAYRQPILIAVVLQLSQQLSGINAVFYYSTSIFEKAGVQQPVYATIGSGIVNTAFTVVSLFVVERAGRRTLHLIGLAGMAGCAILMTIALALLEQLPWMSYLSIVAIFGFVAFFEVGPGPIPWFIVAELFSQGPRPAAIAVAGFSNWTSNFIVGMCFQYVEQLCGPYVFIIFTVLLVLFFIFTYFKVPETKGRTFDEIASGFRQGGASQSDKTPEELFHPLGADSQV
`CCOc1cc(C(=O)NCCc2ccc(Cl)c(Cl)c2)ccc1-c1nc2cc(Cl)ccc2[nH]1`: the inhibition worked out at 1.92%.

For `CS(=O)(=O)c1ccc(CCNCc2ccc(-c3ccc(CN(C(=O)c4cccc(C#N)c4)C4CCN(Cc5ccccc5)CC4)cc3)nc2)cc1`, the inhibition came to 5.06%.

In the case of `CCCn1c(Sc2ccc(C#N)c([N+](=O)[O-])c2)nnc1-c1ccc(N(C)C)cc1`, the inhibition was determined as 5.64%.

As for `CCN(CCCN1CCCCC1)c1cc(C)nc(Nc2cccc3c2CCCC3)n1`, the inhibition came to 3.95%.

Turning to `O=C(Nc1cccc(C(F)(F)F)c1)Nc1ccc(Cl)c(C(F)(F)F)c1`, the inhibition was -1.34%.

With `O=C(c1ccc(F)c(F)c1)N1CCOC(CCN2CCC(c3ccccc3)CC2)(c2ccc(Cl)c(Cl)c2)C1` (stereo not drawn), the inhibition amounted to 4.15%.

With `CC(=O)c1cccc(NC(=O)NC2CCN(CCCCCNC(=O)/C=C/c3ccc(Cl)c(Cl)c3)CC2)c1`, the inhibition came to 1.56%.

Consider `Cn1c(NCc2cc(F)cc3c2OCOC3)nc2cc(Nc3ccnc(Nc4cccc(CS(C)(=O)=O)c4)n3)ccc21`, for which the inhibition is -1.66%.

With `CCNc1cc(C(=O)N[C@@H](Cc2ccccc2)[C@H](O)CNC(C)(C)c2cccc(OC)c2)cc(N2CCCC2=O)c1`, the inhibition was 0.14%.

Turning to `COc1ccc2nccc([C@@H](O)CN3CCC(NC(=O)/C=C/c4ccc5cc(C)[nH]c5c4)CC3)c2c1`, the inhibition worked out at 3.96%.

For the compound `Cc1noc(=O)c2ccc(NC(=O)C(O)(CSc3ccccc3)CC(C)C)cc12` (stereo not drawn), the inhibition was found to be 6.92%.

Take `O=C(Nc1ccccc1)N(Cc1ccc(-c2cccc(CNCc3ccc4c(c3)OCO4)c2)cc1)C1CCN(Cc2ccccc2)CC1`: the inhibition was -0.01%.

`COc1ccc(Cl)cc1N1CCN(CCCNC(=O)c2ccc(-c3nc4cc(Cl)c(F)cc4[nH]3)c(F)c2)CC1`: the inhibition is 6.94%.

In the case of `CC(C)COc1ccc(Cl)cc1Cc1ccc(-c2nc3ccc(Br)cc3[nH]2)o1`, the inhibition was 5.75%.

`Cc1ccccc1C1CCN(C2CCC(NC(=O)/C=C/c3cc(F)ccc3C(F)(F)F)CC2)CC1` (stereo not drawn): the inhibition was found to be 0.1%.

Regarding `COc1ccc(C#Cc2ccc(-c3c(C)[nH]c(C)c(Cl)c3=O)cc2)cc1`, the inhibition is 6.05%.

With `CC(=O)Nc1cccc(C(=O)Nc2cccc(-c3csc(-c4nc5ccccc5[nH]4)c3)c2)c1`, the inhibition was determined as 4.93%.

Consider `O=C1COc2ccc(CNC3CCC(O)(CCc4ccnc5cc6c(cc45)OCCO6)CC3)nc2N1` (stereo not drawn), for which the inhibition stood at 3.59%.

For `C/C=C/COc1ccc2ccccc2c1CNCCCCCCCCNCc1c(OC/C=C/C)ccc2ccccc12`, the inhibition was 16.7%.

Consider `CC(C)(C)c1ccc(Cc2cccc3nc(N)nc(N)c23)cc1`, for which the inhibition worked out at 21%.

In the case of `CN(CCCNC(=S)NC12CC3CC(CC(C3)C1)C2)CCCNc1ccnc2cc(Cl)ccc12`, the inhibition was -1.07%.

`COc1cc2nc(Cl)nc(Nc3ccncc3)c2cc1OC`: the inhibition stood at 0.52%.

Take `COc1cc(NC(=O)CCCCCCCN2CCN(C)CC2)c2ncccc2c1`: the inhibition amounted to 5.39%.

With `O=C(N[C@@H](CC1CCCCC1)C(=O)NCc1cccc(C(F)(F)F)c1)c1ccc(O)c(-c2ccc(Cl)c(Cl)c2)c1`, the inhibition came out at 1.91%.

`CC(C)Cn1ncc2c3c(N)nc(N)nc3ccc21`: the inhibition was 4.46%.

As to `CCN1CCN(Cc2ccc3nc(-c4cc(C)n(Cc5cc(Cl)ccc5OCc5ccccc5)n4)[nH]c3c2)CC1`, the inhibition was 3.5%.

For the compound `Cc1cc(N(C)CCN(C)C)nc(Nc2ccc(Cl)cc2)n1`, the inhibition was determined as 5.23%.

In the case of `Cc1ccc([S+]([O-])Cc2ccc(Cl)cc2)cc1` (stereo not drawn), the inhibition was -0.22%.

For `Cc1noc(C)c1-c1cccc(CNCc2ccc(-c3ccc(-c4nc5cc(C(F)(F)F)ccc5[nH]4)cc3)cc2)c1`, the inhibition stood at 5.36%.

Take `N#Cc1ccc2c(c1)CCN(CCC1CCC(NC(=O)c3cccc(-c4ccc(F)cc4)c3)CC1)CC2` (stereo not drawn): the inhibition was determined as 5.14%.

With `NCc1ccc(CNCc2cccc(-c3cccc(-c4nc5ccccc5[nH]4)c3)c2)cc1`, the inhibition came out at 1.02%.

In the case of `O=C1C2C(c3ccc(Cl)c(Cl)c3)N3CC(OCc4ccccc4)CC3(C(=O)O)C2C(=O)N1c1ccc(Br)cc1` (stereo not drawn), the inhibition was 4.62%.

Turning to `CC(=O)N(C)c1cccc(C(=O)Nc2cccc(-c3cccc(-c4nc5cccc(C)c5[nH]4)c3)c2)c1`, the inhibition is 13.3%.

As for `Cc1ccc(CNC(=O)[C@H](CC(C)C)Nc2cc(C)nc(Nc3ccccc3)n2)cc1`, the inhibition was 3.16%.

Take `COc1cccc2c(N/N=C/c3ccccc3[N+](=O)[O-])ccnc12`: the inhibition amounted to 4.82%.

On to `COc1cc2c(cc1OCCN1CCC(N3CCCC3)CC1)N(C(=O)/C=C/c1ccccc1Cl)CC2`, for which the inhibition amounted to 1.15%.

On to `Cc1ccc(N(CCC(=N)N)Cc2ccccc2)cc1`, for which the inhibition came to 8.97%.

For `COc1ccc2ccc(F)c(CCN3CCC(NCc4cc5c(cn4)OCCO5)CC3)c2n1`, the inhibition was determined as 8.37%.

Regarding `O=C(CN1CCC(NCc2cnc(-c3ccc(Cl)cc3)[nH]2)CC1)N1CCc2ccccc21`, the inhibition was -1.03%.

For the next assay, the target named is Hexose transporter 1 (Plasmodium falciparum) (UniProt O97467). The assay is described as follows: ST_JUDE_LEISH: Cytotoxicity at 2uM final concentration against transgenic Leishmania Mexicana promastigotes LmPfHT that are glucose transport deficient and complemented with the Plasmodium falciparum hexose transporter. Activity is measured by DNA content using SYBR green in vitro. It is filed as functional.
`CCOc1cc(C(=O)NCCc2ccc(Cl)c(Cl)c2)ccc1-c1nc2cc(Cl)ccc2[nH]1`: the inhibition amounted to 0.01%.

With `CS(=O)(=O)c1ccc(CCNCc2ccc(-c3ccc(CN(C(=O)c4cccc(C#N)c4)C4CCN(Cc5ccccc5)CC4)cc3)nc2)cc1`, the inhibition amounted to 4.14%.

Consider `CCCn1c(Sc2ccc(C#N)c([N+](=O)[O-])c2)nnc1-c1ccc(N(C)C)cc1`, for which the inhibition was found to be 4.8%.

In the case of `CCN(CCCN1CCCCC1)c1cc(C)nc(Nc2cccc3c2CCCC3)n1`, the inhibition came out at 2.39%.

With `O=C(Nc1cccc(C(F)(F)F)c1)Nc1ccc(Cl)c(C(F)(F)F)c1`, the inhibition is -2.17%.

Consider `O=C(c1ccc(F)c(F)c1)N1CCOC(CCN2CCC(c3ccccc3)CC2)(c2ccc(Cl)c(Cl)c2)C1` (stereo not drawn), for which the inhibition was determined as 2.12%.

In the case of `CC(=O)c1cccc(NC(=O)NC2CCN(CCCCCNC(=O)/C=C/c3ccc(Cl)c(Cl)c3)CC2)c1`, the inhibition was 2.6%.

Consider `Cn1c(NCc2cc(F)cc3c2OCOC3)nc2cc(Nc3ccnc(Nc4cccc(CS(C)(=O)=O)c4)n3)ccc21`, for which the inhibition was found to be 1.11%.

As for `CCNc1cc(C(=O)N[C@@H](Cc2ccccc2)[C@H](O)CNC(C)(C)c2cccc(OC)c2)cc(N2CCCC2=O)c1`, the inhibition turned out to be 1.76%.

In the case of `COc1ccc2nccc([C@@H](O)CN3CCC(NC(=O)/C=C/c4ccc5cc(C)[nH]c5c4)CC3)c2c1`, the inhibition is 3.03%.

As to `Cc1noc(=O)c2ccc(NC(=O)C(O)(CSc3ccccc3)CC(C)C)cc12` (stereo not drawn), the inhibition is 4.78%.

For `O=C(Nc1ccccc1)N(Cc1ccc(-c2cccc(CNCc3ccc4c(c3)OCO4)c2)cc1)C1CCN(Cc2ccccc2)CC1`, the inhibition worked out at 0.92%.

In the case of `COc1ccc(Cl)cc1N1CCN(CCCNC(=O)c2ccc(-c3nc4cc(Cl)c(F)cc4[nH]3)c(F)c2)CC1`, the inhibition is 2.24%.

Take `CC(C)COc1ccc(Cl)cc1Cc1ccc(-c2nc3ccc(Br)cc3[nH]2)o1`: the inhibition was determined as 5.74%.

For the compound `Cc1ccccc1C1CCN(C2CCC(NC(=O)/C=C/c3cc(F)ccc3C(F)(F)F)CC2)CC1` (stereo not drawn), the inhibition was -0.94%.

In the case of `COc1ccc(C#Cc2ccc(-c3c(C)[nH]c(C)c(Cl)c3=O)cc2)cc1`, the inhibition was found to be 8.9%.

With `CC(=O)Nc1cccc(C(=O)Nc2cccc(-c3csc(-c4nc5ccccc5[nH]4)c3)c2)c1`, the inhibition was 2.83%.

In the case of `O=C1COc2ccc(CNC3CCC(O)(CCc4ccnc5cc6c(cc45)OCCO6)CC3)nc2N1` (stereo not drawn), the inhibition stood at 3.14%.

In the case of `C/C=C/COc1ccc2ccccc2c1CNCCCCCCCCNCc1c(OC/C=C/C)ccc2ccccc12`, the inhibition is 7.28%.

`CC(C)(C)c1ccc(Cc2cccc3nc(N)nc(N)c23)cc1`: the inhibition is 16.4%.

For `CN(CCCNC(=S)NC12CC3CC(CC(C3)C1)C2)CCCNc1ccnc2cc(Cl)ccc12`, the inhibition stood at 0.09%.

For the compound `COc1cc2nc(Cl)nc(Nc3ccncc3)c2cc1OC`, the inhibition was -0.73%.

For `COc1cc(NC(=O)CCCCCCCN2CCN(C)CC2)c2ncccc2c1`, the inhibition worked out at 3.78%.

Regarding `O=C(N[C@@H](CC1CCCCC1)C(=O)NCc1cccc(C(F)(F)F)c1)c1ccc(O)c(-c2ccc(Cl)c(Cl)c2)c1`, the inhibition stood at 1.58%.

In the case of `CC(C)Cn1ncc2c3c(N)nc(N)nc3ccc21`, the inhibition turned out to be 5.97%.

For `CCN1CCN(Cc2ccc3nc(-c4cc(C)n(Cc5cc(Cl)ccc5OCc5ccccc5)n4)[nH]c3c2)CC1`, the inhibition was found to be 3.38%.

Turning to `Cc1cc(N(C)CCN(C)C)nc(Nc2ccc(Cl)cc2)n1`, the inhibition turned out to be 5.67%.

For `Cc1ccc([S+]([O-])Cc2ccc(Cl)cc2)cc1` (stereo not drawn), the inhibition was -0.65%.

As for `Cc1noc(C)c1-c1cccc(CNCc2ccc(-c3ccc(-c4nc5cc(C(F)(F)F)ccc5[nH]4)cc3)cc2)c1`, the inhibition amounted to 4.54%.

On to `N#Cc1ccc2c(c1)CCN(CCC1CCC(NC(=O)c3cccc(-c4ccc(F)cc4)c3)CC1)CC2` (stereo not drawn), for which the inhibition is 2.32%.

Turning to `NCc1ccc(CNCc2cccc(-c3cccc(-c4nc5ccccc5[nH]4)c3)c2)cc1`, the inhibition is -3.61%.

As to `O=C1C2C(c3ccc(Cl)c(Cl)c3)N3CC(OCc4ccccc4)CC3(C(=O)O)C2C(=O)N1c1ccc(Br)cc1` (stereo not drawn), the inhibition came to 4.75%.

On to `CC(=O)N(C)c1cccc(C(=O)Nc2cccc(-c3cccc(-c4nc5cccc(C)c5[nH]4)c3)c2)c1`, for which the inhibition turned out to be 3.96%.

For `Cc1ccc(CNC(=O)[C@H](CC(C)C)Nc2cc(C)nc(Nc3ccccc3)n2)cc1`, the inhibition stood at 4.07%.

For the compound `COc1cccc2c(N/N=C/c3ccccc3[N+](=O)[O-])ccnc12`, the inhibition stood at 5.71%.

In the case of `COc1cc2c(cc1OCCN1CCC(N3CCCC3)CC1)N(C(=O)/C=C/c1ccccc1Cl)CC2`, the inhibition turned out to be 2.02%.

Consider `Cc1ccc(N(CCC(=N)N)Cc2ccccc2)cc1`, for which the inhibition is 3.59%.

Consider `COc1ccc2ccc(F)c(CCN3CCC(NCc4cc5c(cn4)OCCO5)CC3)c2n1`, for which the inhibition amounted to 14%.

On to `O=C(CN1CCC(NCc2cnc(-c3ccc(Cl)cc3)[nH]2)CC1)N1CCc2ccccc21`, for which the inhibition was 0.65%.

The values above are taken from ChEMBL document CHEMBL3433997, “St. Jude Leishmania screening dataset” (2016).
